# High-throughput results as filed in PubChem.
# A selection: hits, their analogues and other compounds. The true share with any hit is near 1.2%.
# CR mimetic SO: lowers age-related superoxide in aged yeast cells | superoxide response (% of plate mean), % at 10 µM | hit rate 0.18% among 330,000 | S. cerevisiae aged cells, superoxide DHE fluorescence; stronger effect = lower value | AID 2690;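 active = superoxide response under a set limit, about three screen SD below normal, cut at about 65% in these data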;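 also: yeast aged for seven days with compound at 30 °C before DHE staining; 100% = average MFI of all compound-treated wells on the plate with controls excluded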
# Platelet DG rel: modulates dense granule release in human platelets. hit rate 0.22% among 300,000. human platelet-rich plasma, SFLLRN dense granule ATP release, luminescence. AID 1663. inhibition, %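 (compounds screened at 7.5 µM in platelet-rich plasma)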;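 active = mean replicate score, as percent of positive control, at or above 50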
# SKN-1 inh: inhibitors of C. elegans SKN-1. C. elegans VP596 Pgst-4::GFP/RFP ratio, acrylamide-induced, 24 h. inhibition, % at 21.8 µM. hit rate 0.49% among 360,000;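 active = interference check ratio from 0.5 to 1.5 plus GFP to RFP signal ratio inhibition reaching or exceeding a fixed threshold, cut at about 30% in these data, passing the limit was not always enough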
# ABCB6 inh 2: blocks the human ABCB6 transporter | Q9NP58 | K562-ABCB6 porphyrin accumulation, flow cytometry, 1 h; stronger effect = lower value | fluorescence ratio to DMSO, % at 10 µM | hit rate 0.19% among 360,000 | AID 602162;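 active = fluorescence ratio to DMSO below 75%, the collection mean minus 3 SD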;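 also: signal is porphyrin accumulated inside mitochondria; 100% equals median channel fluorescence of DMSO control wells; lower ratio means ABCB6 inhibition with less porphyrin fluorescence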
# VLA-4 inh: inhibition in a human VLA-4 binding assay; P13612; hit rate 0.2% among 330,000; VLA-4 expressing cells, ligand binding flow cytometry; inhibition, % (about 7 µM as worked out from the volumes in the protocol); in the data active = inhibition above about 50%
# CR mimetic CP: yeast aging superoxide inhibition, cherry pick confirmation. shares compounds with CR mimetic SO. S. cerevisiae aging, superoxide DHE fluorescence; stronger effect = lower value. superoxide response (% of plate), % at 10 µM. hit rate 1% among 850. AID 434994;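 active = superoxide signal below 65% of the plate average of sample wells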;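 also: cells aged with compound for 7 days at 30 degrees C before staining; 100% equals mean DHE fluorescence of all compound wells on the plate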
# DHE fluor count: DHE fluorescence interference, counter-screen artifact | shares compounds with CR mimetic SO | S. cerevisiae BY4741, flow cytometry; stronger effect = lower value | fluorescence response, % at 10 µM | 850 tested, under 10 active | AID 435000;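 active = fluorescence response below 15%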;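 also: percent of the mean fluorescence averaged over all compound wells on the plate; lower means stronger quenching of DHE signal or ROS scavenging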
# * hit, by the source's call; nt = no result given.
SMILES,CR mimetic SO,Platelet DG rel,SKN-1 inh,ABCB6 inh 2,VLA-4 inh,CR mimetic CP,DHE fluor count
Cc1ccc(S(=O)(=O)N(C)c2ccccc2)cc1,94,3,12,91,5,nt,nt
COc1cccc(CN2CCC2(C)C(=O)Nc2cccc3cccnc23)c1OC (stereo unspecified),nt,nt,4,98,nt,nt,nt
O=C(OC1CC2CC1[C@H]1CCCCN1C2=O)N1CCC(c2ccccc2)CC1 (stereo partly specified),nt,nt,10,97,nt,nt,nt
CCOc1ccccc1N(CC)C(=O)c1cc2c(s1)-c1ccccc1S(=O)(=O)C2,nt,nt,8,100,nt,nt,nt
COc1ccc(NC(=O)c2cc(C3CCCCN3C(=O)c3cc(OC)c(C)c(OC)c3)on2)c(C)c1 (stereo unspecified),nt,nt,-25,92,nt,nt,nt
Cn1c(=O)c2[nH]c(N3CCCCC3)nc2n(C)c1=O,65*,-5,16,100,6,80,90
CN1C(=O)CCC(CCC(=O)O)(c2ccccc2O)C1=O (stereo unspecified),63*,-1,12,105,-7,103,106
COC(=O)[C@]12CCCCC=C1N(CCc1ccc(OC)c(OC)c1)C(=O)[C@H](CC(=O)NCC1CCCCC1)C2,nt,nt,-8,nt,nt,nt,nt
Cc1ccc(C(=O)NNc2c3ccccc3nc3ccccc23)cc1,92,-14,-4,114,8,nt,nt
COc1ccc(C2=CCCCCC2)cc1OC,nt,nt,16,96,nt,nt,nt
CC1(C(=O)NS(=O)(=O)c2ccc(Cl)cc2)CCN1C(=O)C1(c2ccccc2)CCCC1 (stereo unspecified),nt,nt,8,101,nt,nt,nt
C(=NNc1ccc2ccccc2n1)c1ccccn1,nt,nt,28,104,nt,nt,nt
O=C(O)CSc1nnc(Cn2c(=O)sc3ccccc32)n1-c1cccc(Cl)c1,98,3,13,104,15,nt,nt
Cc1ccc(S(=O)(=O)NC(=O)C2(C)CCN2C(=O)C2(c3ccc(Cl)cc3)CCC2)cc1 (stereo unspecified),nt,nt,2,100,nt,nt,nt
Cc1cc(C)n2nc(-c3ccc(Cl)cc3)cc2n1,105,1,19,109,13,99,101
COC(=O)C(Sc1ccc(Cl)cc1)C1SC(=S)N(Cc2ccccc2)C1=O (stereo unspecified),nt,nt,7,103,nt,nt,nt
CCCNC(=O)C1(C)CCCN(C(=O)CN2C(=O)c3ccccc3C2=O)C1 (stereo unspecified),nt,nt,4,100,nt,nt,nt
CCC1(c2ccc(F)cc2)NC(=O)N(CC(=O)Nc2cccnc2Cl)C1=O (stereo unspecified),64*,-7,5,100,5,117,101
CC(C)NC(=O)C1(C)CN(S(C)(=O)=O)CC(=O)N1Cc1ccco1 (stereo unspecified),nt,nt,1,nt,nt,nt,nt
Cc1cc(-c2n[nH]c(=S)n2Cc2ccco2)nn1C,65*,-2,-3,102,-1,102,98
CN(C(=O)CSc1nc(O)cc(=O)n1-c1ccccc1F)c1ccccc1,50*,-5,8,95,4,107,107
NS(=O)(=O)c1ccc(CCNC(=O)C(=O)NCC2OCCN2S(=O)(=O)c2cc(F)ccc2F)cc1 (stereo unspecified),63*,2,-1,103,-22,97,101
CCOC(=O)[C@]12CCCC=C1N(Cc1ccc3c(c1)OCO3)C(=O)[C@H](CC(=O)NCCC(C)C)C2,nt,nt,-2,91,nt,nt,nt
COc1ccc(-c2ccc(=O)n(Cc3cccc(Cl)c3)n2)cc1,55*,-4,-13,94,11,90,89
CCN(CC)C(=O)CSC1=Nc2ccccc2C2=NC(Cc3c[nH]c4ccccc34)C(=O)N12 (stereo unspecified),65*,1,-4,94,-5,104,91
SMILES,CR mimetic SO,Platelet DG rel,SKN-1 inh,ABCB6 inh 2,VLA-4 inh,CR mimetic CP,DHE fluor count
N#C/C(=N\Nc1c(Cl)cccc1Cl)C(=O)NN,94,1,31,100,-1,110,119
COc1ccc(NC(=O)C2Cc3c(-c4cccc(NC(C)=O)c4)ccnc3O2)cn1 (stereo unspecified),nt,nt,7,93,nt,nt,nt
O=C(O)C1CCCN1S(=O)(=O)c1ccc(Cl)cc1 (stereo unspecified),95,0,-27,98,0,107,98
CC(C)n1c2ccccc2c2cc([N+](=O)[O-])ccc21,96,7,11,101,-9,100,110
COc1ccccc1N1CCN(CCCNc2c(C)c(=O)n(C)c(=O)n2C)CC1,101,1,2,92,33,nt,nt
Nc1ncnc2c1ncn2C1OCC(O)C1O (stereo unspecified),nt,nt,-3,95,nt,nt,nt
Cc1ccsc1C(=O)N1CCC1(C)C(=O)NS(=O)(=O)c1ccccc1C(F)(F)F (stereo unspecified),nt,nt,4,98,nt,nt,nt
O=C1Nc2ccccc2N=C(c2ccc3c(c2)OCO3)C1N(C(=O)c1ccc2ccccc2c1)C1CC1 (stereo unspecified),nt,nt,1,98,nt,nt,nt
CCOC(=O)C(CC)n1cnc2c(nnn2-c2cccc(OC)c2)c1=O (stereo unspecified),65*,3,18,99,-1,107,95
COc1ccc(S(=O)(=O)N2CC=C(C(=O)NC3CCCC3)CC2)cc1,63*,2,8,105,-7,103,93
Cc1cccc(N=Cc2cc3c(cc2[N+](=O)[O-])OCO3)c1,105,6,8,104,-3,nt,nt
CCN(CC)C(=O)CSc1nnc(-c2ccccc2)o1,98,-5,-2,98,7,96,96
O=C(Cc1ccccc1)NCc1ccncc1,57*,-1,2,94,-7,102,97
CCC(c1nnnn1-c1c(C)cccc1C)N1CCCN(Cc2ccc(F)cc2)CC1 (stereo unspecified),nt,nt,15,95,nt,nt,nt
Clc1ccc(-c2nnc(SCc3nc4ccccc4[nH]3)o2)c(Cl)c1,102,1,-6,99,15,nt,nt
CCOc1ccc(OCc2ccc(C(=O)Nc3cccnc3)o2)cc1,81,8,-20,89,-8,nt,nt
COc1ccc(NC(=O)C2Cc3c(-c4ccccc4Oc4ccccc4)ccnc3O2)cc1OC (stereo unspecified),nt,nt,6,97,nt,nt,nt
COc1ccc(C(=O)N/N=C/c2c(C)[nH]c(=O)[nH]c2=O)cc1,96,-2,-1,94,-5,nt,nt
O=C(CSc1nc2ccccc2o1)N1CCN(S(=O)(=O)c2ccc3ccccc3c2)CC1,64*,-6,4,100,-12,111,117
COc1cc(C(=O)NCCC(=O)NCCCN2CCCCC2C)cc(OC)c1OC (stereo unspecified),62*,-7,1,96,1,123,112
COCc1nnc(NC(=O)c2ccc(S(=O)(=O)N3CCCc4ccccc43)cc2)o1,96,1,-10,99,-4,102,96
Cc1ccc(CN2C(=O)C(C)Sc3ccc(C#N)cc32)cc1 (stereo unspecified),nt,nt,12,97,nt,nt,nt
O=C(NC1CCCC1)C(c1ccccc1)N(C(=O)c1csnn1)c1ccccc1F (stereo unspecified),91,-4,3,97,2,nt,nt
Cc1cc(C)n2nc(-c3ccc(Br)cc3)cc2n1,99,3,18,100,3,85,88
COCC(=O)Nc1ccc(S(=O)(=O)N2CCCC2)cc1,88,3,0,105,-5,99,100
CCN1C(=NCCc2ccccn2)N[C@@H](c2cccc(F)c2)C(C(=O)OC)=C1C,97,-8,8,98,28,nt,nt
CCNC(=O)C1CCCN(C(=O)c2ccc3c(c2)CCO3)CC1 (stereo unspecified),nt,nt,0,101,nt,nt,nt
